# From PubChem BioAssay
# Shown are actives, neighbours in structure and some others; about 2.8% of the full set was active somewhere.
# GLP1R ag: qHTS of GLP-1 Receptor Agonists; Glucagon-like peptide 1 receptor (Homo sapiens), P43220; HEK293 GLP-1R CRE-luciferase, luminescence, 4-6 h; cells express a hypersensitive GLP-1R form; Potency, µM (highest dose often 45.6 µM), for inactives: at the highest dose activation, hits mostly activators; hit rate 0.007% among 380,000; AID 624172, 2012; note: % of control where 0% means no effect
# Target sequence (P43220 whole entry, looked up): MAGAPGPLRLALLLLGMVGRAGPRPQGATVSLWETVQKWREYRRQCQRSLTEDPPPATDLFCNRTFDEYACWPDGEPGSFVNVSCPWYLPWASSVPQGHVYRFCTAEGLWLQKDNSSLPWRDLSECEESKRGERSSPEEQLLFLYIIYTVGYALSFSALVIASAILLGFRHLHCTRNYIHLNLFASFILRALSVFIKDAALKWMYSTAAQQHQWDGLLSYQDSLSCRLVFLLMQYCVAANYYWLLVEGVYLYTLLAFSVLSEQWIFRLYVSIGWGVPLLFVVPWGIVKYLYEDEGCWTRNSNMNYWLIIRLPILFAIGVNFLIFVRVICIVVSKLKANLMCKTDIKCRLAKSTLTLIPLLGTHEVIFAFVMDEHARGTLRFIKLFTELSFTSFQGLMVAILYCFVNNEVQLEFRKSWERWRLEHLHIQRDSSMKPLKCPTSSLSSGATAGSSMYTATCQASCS
# Mito fusion act: qHTS Assay for Small Molecule Inhibitors of Mitochondrial Division or Activators of Mitochondrial Fusion. S. cerevisiae fusion-defective mutant growth rescue, CellTiterGlo 48 h. Potency, µM (series often up to 46.1 µM), for inactives: top-dose growth rescue (activation), usual class: activators. hit rate 0.23% among 320,000; note: % of control where 0% means no effect; nearly all actives have a fitted effect of over 45% in size
#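 Read-out: ATP-based luminescence (CellTiterGlo, 10 min ambient) reporting growth of fusion-defective ts yeast after 48 hours at 37C on glycerol/ethanol YPEG medium in the presence of compound.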
# GLP-1R inv ag: qHTS of GLP-1 Receptor Inverse Agonists (Inhibition Mode) | Glucagon-like peptide 1 receptor (Homo sapiens), P43220 | HEK293 GLP-1R CRE-luciferase, luminescence, 24 h; GLP-1R form is constitutively active | Potency, µM (series often up to 38.3 µM), for inactives: at the top dose activity change, negative = inhibition, hits mostly inhibitors | hit rate 1.6% among 410,000 | AID 624417, 2012; note: % is set by controls: 0 for no effect and ±100 for the full control effect; nearly all actives have a fitted effect of over 55% in size
#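 Assay principle: reduced luminescence from a cAMP-responsive reporter in HEK293 cells co-expressing a constitutively active GLP-1R. Conditions: 24 hr compound incubation, 37 deg C, 5% CO2.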
# HEK293 tox: qHTS of GLP-1 Receptor Inverse Agonists: Cytotox Screen; HEK293 cAMP-luciferase reporter cells, luminescence, 24 h; Potency, µM (highest dose often 38.3 µM), without a hit: top-dose activity change, negative = inhibition, most hits filed as inhibitors; hit rate 0.13% among 410,000; AID 624418, 2012;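 note: loss of luciferase light is scored as toxicity; % is set by controls: 0 for no effect and ±100 for the full control effect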
#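 Luminescence readout: signal drop marks cytotoxicity. Plated cells grew 12 h at 37 °C, 5% CO2, received 23 nL compound for 24 h, then got luciferase reagent, read after 12 min at RT.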
# BRCA1 expr up: qHTS Assay to Identify Small Molecule Activators of BRCA1 Expression. hit rate 1.1% among 380,000. Potency, µM (titrated, usually from 46.1 µM), for inactives: at the top dose activation, actives largely listed as activators. MCF7-BRCA1-FFLuc reporter, luminescence, 48 h; response scale: scaled: vehicle 0%, 10 µM genistein 100%. AID 624202, 2012; note: nearly all actives have a fitted effect of over 80% in size
#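 48 h compound treatment of MCF7-BRCA1-FFLuc cells (phenol-red free MEM, 37 °C), then 15 min with luciferase substrate and luminescence imaging.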
# Starred values were filed as active, the others as inactive; ? = inconclusive; nt = not tested or not shown. Calls come from the whole dose curve; as a rule, active = well fitted curve in the direction sought with a large enough effect; inconclusive = small, poorly fitted or top-dose-only effect, or another doubt; inactive = no such curve, though single readings can be large; an effect the other way counts as inactive or inconclusive. Potency is the fitted concentration of half-maximal effect.
SMILES,GLP1R ag,Mito fusion act,GLP-1R inv ag,HEK293 tox,BRCA1 expr up
Cc1cc(C)cc(NC(=O)Nc2ccc3c(c2)CCC3)c1,-2%,-2%,-14%,2%,52%
Cc1ccc(Cl)cc1NC(=O)CN1C(=O)CSc2ccc(S(=O)(=O)N3CCCC3)cc21,nt,nt,-19%,-6%,nt
O=C(NNC(=S)Nc1ccccc1Cl)c1ccccc1,-5%,-2%,20%,11%,13µM*
NS(=O)(=O)c1ccc(NC(=O)C2Cc3ccccc3C(=O)O2)cc1 (centres undefined),10%,2%,19%,31%,12%
Cc1ccc(Cl)cc1N1CCN(C(=O)c2cnn(C(C)(C)C)c2C2CCN(C(=O)OC(C)(C)C)CC2)CC1,nt,nt,5%,2%,nt
COc1ccc(NC(=O)CSc2nnc(C3CCCCC3)o2)c(OC)c1,26%,-5%,0%,-6%,2%
O=S(=O)(NC1CCSc2ccccc21)c1ccccc1 (centres undefined),5%,9%,?,17%,-26%
COc1ccc(-c2[nH]c(-c3cccc(OC)c3)nc2SCC(=O)NC2CCCC2)cc1,6%,10%,?,-15%,-37%
CCc1ccc([C@@H]2C[C@H]3CN(Cc4ccccc4OC)C(=O)[C@]34CCCN24)cc1,8%,2%,13µM*,-7%,-8%
Cc1ccc(Nc2cc(-n3nc(C)cc3C)ncn2)c(C)c1,4%,9%,?,-29%,1%
Cc1ccc2c(Cl)c(C)c(N3CCCCC3)nc2n1,18%,?,7.1µM*,?,-11%
CCCNC(=O)Cn1nc(C(F)(F)F)cc1C,-4%,-9%,0%,-10%,-22%
COc1ccc(-c2noc(-c3ccoc3C)n2)cc1OC,28%,1%,26%,12%,4.5µM*
O=C(CCS(=O)(=O)c1cccc2nsnc12)NCc1ccccc1Cl,5%,-2%,-20%,0%,-2%
COCCn1c(C)cc(C(=O)CN2C(=O)NC3(CCCCCC3)C2=O)c1C,8%,-1%,-4%,-5%,5.6µM*
Cc1nn(CC(=O)NCC2CCCO2)c(C)c1[N+](=O)[O-] (centres undefined),4%,-3%,4%,-15%,0%
Cc1ccc(-n2c(-c3ccccc3)n[nH]c2=S)c(C)c1,-6%,-12%,?,10µM*,12%
CC(=O)Nc1cccc(OCC(=O)Nc2sccc2C(N)=O)c1,4%,-1%,6%,0%,4µM*
CCc1ccc2c(c1)C1(NN=C(c3cccc4ccccc34)S1)C(=O)N2 (centres undefined),nt,-1%,nt,nt,nt
O=C(Nc1cnn(Cc2ccc(F)cc2)c1)C(c1ccccc1)c1ccccc1,0%,0%,4.5µM*,-13%,-67%
COc1ccc(CNc2nc3ccccc3n2CCN2CCCCC2)cc1,14%,-9%,10µM*,?,-20%
Oc1ccc(/C=N/Nc2ccccc2)cc1,4%,7%,?,-1%,-15%
O=C(CN1CCN(S(=O)(=O)N2CCCCC2)CC1)Nc1ccc(Cl)c(Cl)c1,10%,30%,8.9µM*,-17%,-36%
Cc1cc(C)nc(N2CCC(C(=O)NCc3ccccc3F)CC2)n1,1%,2%,-26%,-25%,4%
COc1ccc(N(Cc2ccccc2)C(=O)c2nc(S(C)(=O)=O)ncc2Cl)cc1,nt,nt,10µM*,?,nt
SMILES,GLP1R ag,Mito fusion act,GLP-1R inv ag,HEK293 tox,BRCA1 expr up
Cc1sc2ncnc(SCc3ccco3)c2c1C,2%,-16%,22%,9%,-72%
O=C1Cc2c([nH]c3ccc(Br)cc23)-c2ccccc2N1,-8%,7.3µM*,8%,-13%,-76%
CCc1ccc(NC(=O)C(C)Oc2nnc(-c3cccs3)c(-c3cccs3)n2)cc1 (centres undefined),0%,3%,10µM*,-18%,-28%
COC(=O)c1cccc(NC(=O)c2ccc(OC)c(Cl)c2)c1,25%,-2%,?,-4%,5µM*
O=C(/C=C/c1c(F)cccc1Cl)Nc1ncccn1,0%,20%,6%,-7%,35%
Cc1ccc(C2CC(C(F)(F)F)n3nc(C(=O)NCCN4CCOCC4)cc3N2)cc1 (centres undefined),9%,-2%,-14%,-15%,-3%
Cn1c(=S)c2[nH]c(SCCN)nc2n(C)c1=O,-3%,nt,?,3.2µM*,-39%
COCc1cc(=O)[nH]c(=S)[nH]1,-11%,0%,8%,15%,-8%
CCc1ccc([C@@H]2CC=C(C(=O)O)[C@H](c3ccc(C(C)(C)C)cc3)N2S(=O)(=O)c2ccc(C)cc2)cc1,-5%,nt,13µM*,-11%,-51%
O=C(NCCCN1CCOCC1)C(=O)N/N=C/c1ccccc1,0%,-1%,10%,13%,1%
Cc1cc(OCCN2CCOCC2)ccc1Cl,4%,-1%,-8%,-10%,13µM*
Cc1cc(SCC(=O)N2CCCC2=O)nc2c(C)cccc12,19%,2%,14%,5%,0%
Cc1ccc(NC(=O)C(=O)NC2CCCCC2)cc1,-7%,1%,17%,5%,1.3µM*
COc1cc(NC(=S)NCc2ccc(S(N)(=O)=O)cc2)c(OC)cc1Cl,-4%,-3%,5%,14%,-5%
Cc1ccc(C)c(C(=O)CCC(=O)NCc2ccc(Cl)cc2)c1,3%,0%,10µM*,-8%,15%
O[C@H]1CN(Cc2cccs2)[C@@H](c2ccccc2)C[C@@H]1n1cc(-c2ccc(F)cc2)nn1,-5%,nt,10µM*,-11%,-12%
Cc1ccc(C(O)(C(=O)NNc2ccccn2)c2ccc(C)cc2)cc1,4%,2%,33%,-3%,-4%
O=[N+]([O-])c1ccc(/C=N/N2CCCCC2)cc1,21%,2%,-3%,-7%,10µM*
CCCCCc1nc2sc3c(c2c(=O)n1N)CCC3,3%,0%,1%,-1%,21%
COC(=O)c1cc(C(=O)N2CCN(c3cccc(C)c3C)CC2)cc([N+](=O)[O-])c1,11%,-4%,4µM*,?,-39%
